From PubChem BioAssay
PP1 counter – blocks human PP1-alpha phosphatase, a PP5 counter-screen; purified PP1alpha, OMFP fluorescence; inhibition, % at 6.7 µM; 320,000 compounds, 0.9% hits; AID 2235;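 active = inhibition above the mean inhibition of all tested compounds plus 3 SD, computed separately for each screening campaign, cut at about 15% in these data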
Target sequence (P62136 whole entry, looked up): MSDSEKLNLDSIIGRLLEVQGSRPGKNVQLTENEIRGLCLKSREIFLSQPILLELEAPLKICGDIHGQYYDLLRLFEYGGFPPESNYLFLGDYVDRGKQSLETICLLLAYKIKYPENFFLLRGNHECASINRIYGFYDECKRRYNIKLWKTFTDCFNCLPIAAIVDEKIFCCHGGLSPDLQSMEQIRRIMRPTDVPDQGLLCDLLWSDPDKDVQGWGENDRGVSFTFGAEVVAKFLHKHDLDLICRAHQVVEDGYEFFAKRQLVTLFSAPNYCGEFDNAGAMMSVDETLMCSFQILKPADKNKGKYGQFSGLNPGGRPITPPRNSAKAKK
PAFAH2 FP inh – inhibitors of human PAFAH2 | Q99487 | recombinant PAFAH2, FP-rhodamine activity probe, fluorescence polarization | inhibition, % at 3.39 µM | 340,000 compounds, 0.99% hits | AID 492956;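 active = inhibition above the mean over all tested compounds plus 3 SD, cut at about 30% in these data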;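 note: inhibitors block probe labeling of enzyme so polarization drops; 0% = enzyme with DMSO and 100% = wells lacking PAFAH2 protein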
pPAFAH inh – pPAFAH (human) enzyme inhibition. Q13093. recombinant pPAFAH, FP-rhodamine probe fluorescence polarization. inhibition, % at 3.39 µM. 330,000 compounds, 1.5% hits;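 active = inhibition above the mean inhibition across the screen plus 3 SD, cut at about 25% in these data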;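 note: inhibitors block binding of the rhodamine activity-based probe so polarization drops; 0% = enzyme with DMSO and 100% = wells lacking pPAFAH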
PAFAH1B3 inh – inhibitors of human PAFAH1B3; Q15102; recombinant PAFAH1B3, FP-rhodamine probe, fluorescence polarization; inhibition, % at 3.39 µM; 340,000 compounds, 0.28% hits;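 active = inhibition above the screen-wide average of all tested compounds plus 3 SD, cut at about 25% in these data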;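 note: 0% = enzyme with DMSO only and 100% = wells lacking PAFAH1B3 protein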
PAFAH1B2 FP inh – blocks human PAF acetylhydrolase 1b catalytic subunit 2; P68402; recombinant PAFAH1B2, FP-rhodamine activity probe, fluorescence polarization; inhibition, % at 3.39 µM; 340,000 compounds, 1.2% hits; AID 492953;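 active = inhibition above the mean of all tested compounds plus 3 SD, cut at about 24% in these data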;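 note: 0% = enzyme with DMSO and 100% = wells lacking PAFAH1B2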
PP5 primary – inhibitors of human protein phosphatase 5 (PP5); P53041; purified PP5c, OMFP substrate fluorescence; inhibition, % at 6.7 µM; 320,000 compounds, 0.18% hits;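 active = inhibition above the campaign's mean inhibition across all tested compounds plus 3 SD, cut at about 9.5% in these data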;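 note: 0% = DMSO only and 100% = 100 µM cantharidin control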
PP1 confirm – confirmation of human PP1 phosphatase inhibitors. shares compounds with PP1 counter. purified PP1alpha, OMFP substrate fluorescence. inhibition, % at 6.7 µM. 1,900 compounds, 52% hits;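 active = mean PP1 inhibition above a set limit taken from the earlier primary screen, cut at about 15% in these data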
PP5 inh counter – inhibits human PP5 phosphatase in PP1 counter-screen; shares compounds with PP1 counter; purified PP5c, OMFP fluorescence; inhibition, % at 6.7 µM; 1,900 compounds, 4% hits;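 active = mean PP5 inhibition over triplicate wells above about 9.5% taken from the earlier PP1 screen, limit read from the data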
The depositor's hits bear a star; · = not tested or not shown. A selection: hits, their analogues and other compounds. The true share with any hit is near 3.4%.

SMILES | PP1 counter | PAFAH2 FP inh | pPAFAH inh | PAFAH1B3 inh | PAFAH1B2 FP inh | PP5 primary | PP1 confirm | PP5 inh counter
N#CC(c1ccc(O)cc1)N1CCN(C(C#N)c2ccc(O)cc2)CC1 (stereo unspecified) | · | 7 | · | 4 | 0 | · | · | ·
Cc1ccc2nc(NC(=O)C3CCN(S(=O)(=O)c4cc([N+](=O)[O-])ccc4Cl)CC3)sc2c1 | 20* | -4 | 8 | -12 | -2 | 1 | 26* | 3
COc1cccc(CNC(=O)CCS(=O)(=O)Cc2ccc(C)cc2)c1 | -4 | -4 | 11 | 7 | 5 | 0 | · | ·
C#CCOCCOCCOCCNc1nc(N2CCN(C(=O)CCCCCCCCCCNC(=O)[C@@H](CCSC)n3cc(CCO)nn3)CC2)nc(N2CCN(C(=O)CCCCCCCCCCNC(=O)[C@H]([C@@H](C)CC)n3cc(CCCCCN)nn3)CC2)n1 | 60* | · | -7 | · | · | 4 | 53* | 3
CCOC(=O)N1CCN(Cc2nc(N)nc(Nc3ccc(Oc4ccccc4)cc3)n2)CC1 | 23* | 5 | 17 | 4 | 3 | 2 | 4 | -1
COc1ccc(S(=O)(=O)N(C)c2ccc(C(=O)NCC3CCCO3)cc2)cc1OC (stereo unspecified) | 5 | 1 | -4 | 1 | 1 | 2 | · | ·
COc1ccc(CNC(=O)COC(=O)c2cccn2C)cc1 | · | 2 | 7 | -2 | 2 | · | · | ·
CCCCn1c(N)c(N(CC(C)C)C(=O)CN2C(=O)c3ccccc3C2=O)c(=O)[nH]c1=O | 4 | -1 | 4 | 7 | 0 | -3 | · | ·
NC(=O)[C@H]1CC2(CC(c3cccc(NC(=O)CC(c4ccccc4)c4ccccc4)c3)=NO2)CN1C(=O)c1ccccc1C(=O)c1ccccc1 (stereo partly specified) | 19* | -37 | -8 | -24 | -8 | 3 | 12 | 0
C=CCn1cc(/C=N/Nc2nc3ccccc3[nH]2)c2ccccc21 | 22* | 2 | 24 | 20 | 6 | -2 | 30* | 4
CCCCN(C)S(=O)(=O)c1ccc(C(=O)Nc2nnc(CSC)o2)cc1 | 24* | 6 | 4 | 1 | 9 | 1 | 23* | -2
O=C1Nc2ccc(Cl)cc2C12Nc1ccccc1-c1nnc(SCc3ccccc3F)nc1O2 (stereo unspecified) | -2 | -1 | 4 | 2 | 14 | -1 | · | ·
CC1CC(C)CN(C(=O)c2ccc(S(=O)(=O)N3CCCC3)cc2)C1 (stereo unspecified) | 3 | -10 | 4 | 5 | 6 | 2 | · | ·
Cc1ccc(Cl)cc1NC(=O)COC(=O)c1ccc(N2CCCC2)c([N+](=O)[O-])c1 | 0 | · | 5 | · | · | 2 | · | ·
COc1cc(/C=N/Nc2ccccc2[N+](=O)[O-])cc(OC)c1O | -2 | 2 | 21 | 6 | 0 | 0 | · | ·
C=CC[C@H](CC(=O)NCCO)C(=O)N[C@H](COC(=O)[C@@H](CC=C)Cc1ccc(F)cc1)C(C)(C)C | · | 10 | 8 | -3 | 15 | · | · | ·
C#CCOCCOCCOCCNc1nc(N2CCN(C(=O)CCCCCCCCCCNC(=O)[C@H](CCCCN)n3cc(CCCC(=O)O)nn3)CC2)nc(N2CCN(C(=O)CCCCCCCCCCNC(=O)[C@H](CCCN=C(N)N)n3cc(C[C@@H](C)CC)nn3)CC2)n1 | 42* | -6 | -1 | 8 | 1 | 1 | 12 | -2
COC(=O)C(NC(=O)CCc1nnc2ccc(N3CCC(C)CC3)nn12)C(C)C (stereo unspecified) | 31* | 9 | 3 | 8 | 2 | 1 | -4 | -2
Cc1csc2nc(O)c(C(=O)NCCCc3ccccc3)c(=O)n12 | 20* | -3 | 3 | -6 | 3 | 1 | 13 | -5
NS(=O)(=O)c1ccc(N/N=C/c2cn(-c3ccccc3)nc2-c2cccs2)c([N+](=O)[O-])c1 | 26* | -1 | 4 | 1 | 2 | 1 | 26* | 0
COc1cc(C(C(=O)NC2CCCC2)N(CCO)C(=O)Cn2nnc(-c3ccc(C)o3)n2)ccc1O (stereo unspecified) | 1 | 8 | 2 | 0 | -2 | 2 | · | ·
N#Cc1c(-c2ccco2)cc(-c2cccnc2)nc1N | 28* | 7 | 17 | 9 | 3 | 2 | 6 | 1
Cc1ccccc1-n1c(SCC(=O)N/N=C/c2c(C)nn(-c3ccccc3)c2C)nc2ccccc2c1=O | 18* | -28 | -9 | -11 | -6 | 3 | 9 | 3
COc1ccc(CCNC(=O)COc2ccc(S(=O)(=O)NCC(C)C)cc2Cl)cc1OC | 18* | 3 | 15 | -13 | 2 | 2 | -1 | 0
CCCOc1ccc(C2C3=C(Nc4nc(N)[nH]c(=O)c42)c2ccccc2C3=O)cc1 (stereo unspecified) | 19* | 5 | 17 | 10 | -7 | -1 | 17* | 3
COc1ccc(CNC(=S)Nc2cc(OC)ccc2OC)cc1 | 63* | -2 | 5 | 0 | 1 | 2 | -3 | -5
O=C(NCc1ccco1)c1ccc(CS(=O)Cc2ccc(Cl)cc2)o1 (stereo unspecified) | 0 | 5 | 7 | 7 | 9 | 1 | · | ·
Cc1cc(/C=C2\SC(=Nc3ccccc3)NC2=O)c(C)n1-c1ccc(S(N)(=O)=O)cc1 | 18* | 3 | 15 | 14 | 3 | 4 | 7 | 0
